# Screens from PubChem BioAssay.
# Hits are enriched below; roughly 21% of the tested compounds scored in any of these assays.
# HCV inh: HCV inhibition; Huh7.5.1 HCVcc-Cre infection, luciferase reporter, 44 h; Potency, µM (doses to about 41.8 µM), inactives show at the highest dose activity change, negative = inhibition, actives largely listed as inhibitors; 340,000 compounds, 3.4% hits; AID 651820; further: potency means the concentration at half of the fitted maximal effect; on the % scale 0 is the no-effect control and ±100 the full control effect
#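 1,000 cells/well; 4 h culture; + compound; + HCVcc-Cre (~0.5 moi); 44 h; luciferase substrate, RT 15 min; read 15 sec.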
# AMA1-RON2 inh: disrupts binding of P. falciparum AMA1 to RON2 | 360,000 compounds, 0.2% hits | AID 720542 | AlphaScreen AMA1-biotinylated RON2 peptide binding | Potency, µM (series often up to 58.2 µM), without a hit: at the highest dose activity change, negative = inhibition, hits mostly inhibitors;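 further: potency means the concentration at half of the fitted maximal effect; 0% = vehicle wells and -100% = peptide control; nearly all actives have a fitted effect of over 45% in size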
#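 AMA1 (3D7) with his tag at 25 nM final met compounds first, then biotinylated RON2 peptide at 25 nM; detection used donor plus acceptor beads, 10 µg/mL apiece, read by AlphaScreen after 30 min at room temperature.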
# Cycloheximide cs: affects cycloheximide protein synthesis inhibition readout, counter-screen; cell reporter, cycloheximide protein synthesis inhibition counterscreen; max response, %; 300,000 compounds, 12% hits; AID 2314; in the data active means max response mostly above about 13%, no sharp cut-off; inactive means mostly below about 14%; further: read at 38.3 µM for the half of the compounds with a filed dose; 0% is about no effect
# Pf growth 48h: inhibits P. falciparum growth in the first generation, 48 h; P. falciparum luciferase growth in erythrocytes, 48 h; Potency, µM (highest dose often 28.7 µM), inactives show at the top dose activity change, negative = inhibition, actives largely listed as inhibitors; 310,000 compounds, 5.9% hits; further: potency means the concentration at half of the fitted maximal effect; on the % scale 0 is the no-effect control and ±100 the full control effect
#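 Luminescence readout; reporter = integrated firefly luciferase in P. falciparum. RBC culture at 2% hematocrit, 0.1% parasitemia final, 37 C/5% CO2; decreased signal taken as growth inhibition.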
# Shiga toxin inh: blocks Shiga toxin action in Vero cells. inhibition, % at 38.7 µM. 290,000 compounds, 9.2% hits. Vero cells, Shiga toxin protein synthesis inhibition reporter; in the data active means inhibition mostly above about 28%, no sharp cut-off; inactive means mostly below about 43%; further: 0% is about no effect
# Pf growth 96h: P. falciparum growth inhibition at 96 hours. P. falciparum luciferase reporter growth, 96 h. Potency, µM (highest dose often 28.7 µM), inactives show top-dose activity change, negative = inhibition, most hits filed as inhibitors. 320,000 compounds, 6.9% hits; further: potency means the concentration at half of the fitted maximal effect; on the % scale 0 is the no-effect control and ±100 the full control effect
#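 Infected RBCs, 2% Hct / 0.05% parasitemia final; luciferase-reporter P. falciparum; cpd 96 h, 37 C, 5% CO2; luciferase detection reagent; luminescence.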
# Starred values were filed as active, the others as inactive; i = inactive; ? = inconclusive; . = not tested or not shown; [ ] = remark or other dose. Unless noted, the call rests on the fitted dose curve; in most records, active means well fitted curve in the direction sought with a large enough effect; inconclusive means small, poorly fitted or top-dose-only effect, or another doubt; inactive means no such curve, though single readings can be large; an effect the other way counts as inactive or inconclusive.
SMILES,HCV inh,AMA1-RON2 inh,Cycloheximide cs,Pf growth 48h,Shiga toxin inh,Pf growth 96h
CCOC(=O)C1=C(Cn2cnc3ccccc32)NC(=O)NC1c1ccc(OC)cc1 (centres undefined),1.0%,-9.9%,-2.2,.,-12.2,?
Nc1ccc(C(=O)OCC(=O)N2CCc3ccccc3C2)cc1[N+](=O)[O-],10.4%,-19.3%,38.5*,48.1%,56.9*,-27.4%
Cc1ccc(C(=O)NCCc2ccc(F)cc2)s1,-12.9%,-27.6%,59.4*,i,57.8*,?
COC(=O)c1ccc(C(=S)NCC2(N(C)C)CCCCC2)cc1,-11.9%,-6.7%,1.3,?,21.5,?
CN1OC[C@@H]2CN(S(=O)(=O)c3cc(Cl)cc(Cl)c3)[C@H](c3ccc(-c4ccc(C#N)cc4)cc3)C[C@@H]21,.,0.0%,.,.,.,.
COc1ccc(S(=O)(=O)N2CCC(C(=O)NCC3CCCO3)CC2)cc1OC (centres undefined),4.1%,19.2%,-2.4,21.5%,-4.3,0.1%
COCCNC(=O)C(c1cccnc1)N(Cc1ccccc1)C(=O)Cn1nnc2ccccc21 (centres undefined),12.5%,0.0%,29.1*,41.0%,93.9*,34.5%
COc1cccc(CCc2nnc(CCC(=O)NCCC3CCCCO3)o2)c1 (centres undefined),6.1%,-1.9%,18.4*,6.5%,13.7,-15.2%
CCOC(=O)C1(Cc2ccccc2C)CCCN(S(=O)(=O)c2cccnc2)C1 (centres undefined),-6.5%,3.6%,0.4,9.28µM*,16.1,10.4µM*
CC(C)n1cnnc1SCC(=O)NNC(=O)COc1ccc(Cl)cc1,14.8%[8.37 µM],89.3%,.,3.6%,.,-2.6%
Cc1ccc(C)c(NC(=S)c2ccc3ccccc3n2)c1,-12.7%,?,44.4*,88.5%,74.7*,-16.0%
CCCCC1(Br)C(=O)N(c2ccccc2)N(c2ccccc2)C1=O,0.4%,-2.6%[11.6 µM],.,?,.,-22.4%
O=C(COC(=O)c1ccc([N+](=O)[O-])cc1Cl)Nc1cccnc1Cl,-4.0%,-0.8%,.,7.7%,.,33.6%
CN1CCN(S(=O)(=O)c2ccc(NC(=O)COc3ccccc3Cl)cc2)CC1,9.6%,13.2%,-0.9,?,-10.5,?
O=C(CS(=O)(=O)c1ccc(Cl)cc1)NCCS(=O)(=O)c1ccc(Cl)cc1,21.7%,5.4%,8.7,2.3%,-4.1,8.7%
Cc1ccc2c(COC(=O)C3CSC4(C)CCC(=O)N34)cc(=O)oc2c1C (centres undefined),0.4%,8.7%,.,.,.,.
Cc1cccc(NC(=O)CSc2nnc3ccc(-c4ccccn4)nn23)c1,3.0%,-9.7%,.,-29.7%,.,?
COc1ccccc1OCc1nc(C#N)c(N2CCCC2)o1,-19.1%,-10.7%,27.0*,7.2%,48.9*,-1.9%
CC1CCN(c2nc(-c3cccnc3)nc3scc(-c4ccccc4)c23)CC1,22.4µM*,2.1%,-2.6,-3.6%,11.9,?
OC(COc1ccc(Cl)cc1)CN1CCC(Cc2ccccc2)CC1 (centres undefined),?,0.0%,-8.5,-13.8%,14.2,?
CN(Cc1ccc(Cl)cc1)C(=O)CCl,?,-7.8%,2.2,?,3.5,?
Cc1nc(N2CCN(C)CC2)c2c3c(sc2n1)CCCC3,-15.8%,-1.7%,0.6,?,-9.7,2.4%
CCCCNC(=O)C1(C)CCN1C(=O)Cc1cccc2ccccc12 (centres undefined),.,0.0%,.,.,.,.
O=C(/C=C/c1ccccc1Cl)Nc1cccnc1,-4.0%,6.3%,60.4*,114.7%,79.8*,161.0%
CN(C)/C=N/c1nc2ccc3c(c2s1)CCCC3,-17.5%,-5.0%,36.4*,129.1%,87.3*,?
Cc1cc(C)n(C(C)CC(=O)Nc2ccc3c(c2)OCO3)n1 (centres undefined),-0.7%,1.8%,23.6*,27.9%,9.7,102.9%
CC(C)c1cc(C(=O)NCc2ccco2)no1,15.5%,-2.3%,41.8*,96.3%,66.3*,25.0%
OCC#CCSc1nnc(-c2ccc(Br)cc2)o1,?,4.8%,33.3*,87.2%,22.5,.
COc1cc(-c2noc(C)c2C#Cc2ccccn2)cc(OC)c1OC,?,3.2%,-0.9,4.8%,-2.2,?
